Laboratory results published in PubChem BioAssay (Tox21).
Where “and” joins values, the source holds several entries; their conditions need not be identical. Identical values can stand only once. Calls of active or inactive are those of the source. Unless noted, calls follow the shape of the dose curve; as a rule, active = well fitted curve in the direction sought with a large enough effect in the repeat runs; inconclusive = weak or mixed curves; inactive = no such curve, though single readings can be large; an effect the other way counts as inactive or inconclusive.

Assays:
[1] = qHTS assay for small molecule agonists of the p53 signaling pathway (AID 651631; calls by dose curve; also: nearly all actives have a fitted effect of over 15% in size; also: potency is read from the fitted curve at half-maximal effect)
Procedure, shortened: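 HCT-116 cells carrying a stable p53 response element–beta-lactamase reporter were plated, rested 5 h at 37 °C, then exposed to compound in DMSO for 16 h at 37 °C; reporter activity was read as FRET substrate fluorescence after 2 h at room temperature.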

[2] = qHTS assay to test for compound auto fluorescence at 535 nm (green) in HepG2 cells (AID 720675); also: potency is read from the fitted curve at half-maximal effect
[3] = qHTS assay to test for compound auto fluorescence at 590 nm (red) in HepG2 cell free culture (AID 720684)
Procedure, shortened: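 Readout: intrinsic compound fluorescence at 590 nm emission after 540 nm excitation, scaled to Rose Bengal sodium. Matrix was cell-free MEM with 10% FBS; DMSO vehicle wells served as control.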

[4] = qHTS assay to test for compound auto fluorescence at 460 nm (blue) in HepG2 cells (AID 720687); also: potency is read from the fitted curve at half-maximal effect
Procedure, shortened: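 Cells (2,000/well in MEM with 10% FBS) attached overnight at 37 C, then were exposed to compound or DMSO for 1 hr at 37 C, 5% CO2. Fluorescence read at Ex/Em 405/460 nm, expressed as triamterene-equivalent signal.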

[5] = qHTS assay to identify small molecule antagonists of the androgen receptor (AR) signaling pathway - cell viability counter screen (AID 743033; also: nearly all actives have a fitted effect of over 45% in size; also: potency is read from the fitted curve at half-maximal effect)
[6] = qHTS assay to identify small molecule antagonists of the androgen receptor (AR) signaling pathway using the MDA cell line - cell viability counter screen (AID 743041; also: nearly all actives have a fitted effect of over 45% in size)
Procedure, shortened: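 qHTS viability read-out; MDA-kb2 AR-luc; R1881-stimulated; 16 h exposure at 37C, 0% CO2; CellTiter-Fluor, 30 min; fluorescence intensity.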

[7] = qHTS assay to identify small molecule antagonists of the thyroid receptor (TR) signaling pathway - cell viability counter screen (AID 743064); also: nearly all actives have a fitted effect of over 50% in size; also: potency is read from the fitted curve at half-maximal effect
Procedure, shortened: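 GH3.TRE-Luc rat pituitary cells carrying a TRE-luciferase reporter were treated with compound plus 1 nM T3 (final) for 23.5 h at 37 °C. Viability was then read in the same wells by CellTiter-Fluor fluorescence after a further 30 min.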

[8] = tested on: thyroid hormone receptor (rat, GH3 cells); experiment: qHTS assay to identify small molecule agonists of the thyroid receptor (TR) signaling pathway (AID 743066; calls by dose curve)
[9] = qHTS assay to identify small molecule antagonists of the estrogen receptor alpha (ER-alpha) signaling pathway using the BG1 cell line - cell viability counter screen (AID 743081);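 also: compound given together with 17beta-estradiol as the ER stimulus; series mostly up to about 70 µM; nearly all actives have a fitted effect of over 45% in size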
[10] = qHTS assay to test for compound auto fluorescence at 460 nm (blue) in HepG2 cell free culture (AID 720685); also: potency is read from the fitted curve at half-maximal effect
Procedure, shortened: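 Cell-free plates of MEM plus 10% FBS received 23 nL compound or DMSO vehicle; blue-channel (405/460 nm) intensity scored against triamterene as reference fluorophore.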

[11] = qHTS assay to test for compound auto fluorescence at 535 nm (green) in HepG2 cell free culture (AID 720686); also: potency is read from the fitted curve at half-maximal effect
[12] = target: Glucocorticoid receptor (Homo sapiens) (UniProt P04150); experiment: qHTS assay to identify small molecule agonists of the glucocorticoid receptor (GR) signaling pathway (AID 720691; active = well fitted activation curve with a large enough effect in the signal ratio in the repeat runs, not every such curve was filed as active; inconclusive = weak or mixed curves, or effect the other way; inactive = no such curve, though single readings can be large or run the other way; the % refers to the signal ratio; also: potency is read from the fitted curve at half-maximal effect)
Glucocorticoid receptor (Homo sapiens), sequence (P04150 whole entry, looked up): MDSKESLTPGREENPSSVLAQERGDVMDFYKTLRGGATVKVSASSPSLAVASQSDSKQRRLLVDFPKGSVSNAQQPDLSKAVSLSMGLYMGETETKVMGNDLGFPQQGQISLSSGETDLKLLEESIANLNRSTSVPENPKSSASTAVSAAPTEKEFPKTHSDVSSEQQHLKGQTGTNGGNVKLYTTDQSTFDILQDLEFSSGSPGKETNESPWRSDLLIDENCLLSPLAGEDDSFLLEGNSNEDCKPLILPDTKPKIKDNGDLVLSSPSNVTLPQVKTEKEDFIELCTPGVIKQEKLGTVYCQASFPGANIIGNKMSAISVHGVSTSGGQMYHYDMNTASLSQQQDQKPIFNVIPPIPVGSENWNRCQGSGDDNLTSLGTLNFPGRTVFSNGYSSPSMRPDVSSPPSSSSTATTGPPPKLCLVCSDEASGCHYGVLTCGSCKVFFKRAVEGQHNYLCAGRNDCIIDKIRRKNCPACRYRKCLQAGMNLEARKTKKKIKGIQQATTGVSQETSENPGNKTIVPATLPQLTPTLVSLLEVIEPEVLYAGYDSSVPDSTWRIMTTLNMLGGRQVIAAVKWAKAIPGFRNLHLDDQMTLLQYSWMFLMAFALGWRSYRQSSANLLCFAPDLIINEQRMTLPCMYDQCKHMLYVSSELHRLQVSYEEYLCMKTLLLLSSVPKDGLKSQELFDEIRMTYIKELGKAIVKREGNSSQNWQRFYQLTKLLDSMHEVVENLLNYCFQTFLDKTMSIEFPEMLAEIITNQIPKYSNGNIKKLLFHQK
Procedure, shortened: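 A HeLa cervical cancer line expressing GR and a glucocorticoid response element-driven beta-lactamase gene is treated with compounds for 18 h; LiveBLAzer B/G FRET substrate is then applied and fluorescence read.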

[13] = qHTS assay to identify small molecule antagonists of the thyroid receptor (TR) signaling pathway (AID 743065); also: nearly all actives have a fitted effect of over 55% in size; also: potency is read from the fitted curve at half-maximal effect
Procedure, shortened: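 GH3.TRE-Luc rat pituitary cells carrying two TR response elements driving luciferase were plated for 4 h, given compound plus 1 nM T3 (final), and incubated 23.5 h at 37 C. ONE-Glo luminescence measured reporter inhibition; CellTiter-Fluor fluorescence tracked cytotoxicity.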

[14] = qHTS assay for small molecule disruptors of the mitochondrial membrane potential (AID 720635); also: potency is read from the fitted curve at half-maximal effect
Procedure, shortened: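 HepG2 cells (2,000/well) attached overnight at 37C, then took compound for 1 hr at 37C, 5% CO2. Mito-MPS dye was added for 30 min; fluorescence was read at 490/535 nm (monomers) and 540/590 nm (aggregates).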

[15] = qHTS assay for identifying genotoxic compounds that show differential cytotoxicity against isogenic chicken DT40 cell lines with known DNA damage response pathways - wild type cell line (AID 743012); also: nearly all actives have a fitted effect of over 60% in size; also: potency is read from the fitted curve at half-maximal effect
Procedure, shortened: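 300 wt DT40 cells/well; cpd (DMSO) pintool-transferred after ~0.5 h at 37 C/5% CO2; 40 h incubation; CellTiter-Glo added, 30 min RT; luminescence read.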

[16] = target: Estrogen receptor (Homo sapiens) (UniProt P03372); experiment: qHTS assay to identify small molecule agonists of the estrogen receptor alpha (ER-alpha) signaling pathway (AID 743075; calls by dose curve;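 also: HEK293 GripTite cells with ER-alpha and UAS-driven beta-lactamase reporter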; also: potency is read from the fitted curve at half-maximal effect)
Estrogen receptor (Homo sapiens), sequence (P03372 whole entry, looked up): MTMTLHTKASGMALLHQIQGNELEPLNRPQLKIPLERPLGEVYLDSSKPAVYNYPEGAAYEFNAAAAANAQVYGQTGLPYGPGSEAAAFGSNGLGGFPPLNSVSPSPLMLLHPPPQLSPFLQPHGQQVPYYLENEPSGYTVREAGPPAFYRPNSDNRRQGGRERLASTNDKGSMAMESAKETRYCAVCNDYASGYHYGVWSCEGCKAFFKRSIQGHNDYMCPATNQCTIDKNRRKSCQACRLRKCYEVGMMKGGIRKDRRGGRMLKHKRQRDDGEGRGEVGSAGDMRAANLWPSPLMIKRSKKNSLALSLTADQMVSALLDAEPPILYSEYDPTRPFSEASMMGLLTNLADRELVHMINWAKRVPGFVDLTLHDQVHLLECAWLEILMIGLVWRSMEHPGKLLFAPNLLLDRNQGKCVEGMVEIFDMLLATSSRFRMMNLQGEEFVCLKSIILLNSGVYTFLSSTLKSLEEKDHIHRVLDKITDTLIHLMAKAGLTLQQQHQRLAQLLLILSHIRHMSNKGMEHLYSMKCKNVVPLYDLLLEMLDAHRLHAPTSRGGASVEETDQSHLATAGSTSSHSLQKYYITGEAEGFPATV

[17] = target: Estrogen receptor (Homo sapiens) (UniProt P03372); experiment: qHTS assay to identify small molecule agonists of the estrogen receptor alpha (ER-alpha) signaling pathway using the BG1 cell line (AID 743079); also: nearly all actives have a fitted effect of over 20% in size; also: potency is read from the fitted curve at half-maximal effect
[18] = qHTS assay to identify small molecule antagonists of the estrogen receptor alpha (ER-alpha) signaling pathway using the BG1 cell line (AID 743080; calls by dose curve;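 also: BG1 cells stimulated with 17beta-estradiol alongside compound; series mostly up to about 70 µM; nearly all actives have a fitted effect of over 25% in size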)
Procedure, shortened: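 Luminescence from a 4×ERE-luciferase reporter in BG1-Luc-4E2 cells served as read-out. Cells, pre-cultured 5 days in stripped-serum phenol-red-free medium, were exposed to compound with 17beta-estradiol co-stimulation for 21.5 h at 37 C.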

Measured: Potency
Tags tell the direction and shape of the fitted curve or compound fluorescence and quenching.

CCN(CC)C(=O)N[C@H]1C[C@@H]2c3cccc4[nH]cc(c34)C[C@H]2N(C)C1
inactive: [1] | [2] | [3] | [4] | [5] | [6] | [7] | [8] | [9]

C=C[C@H]1CN2CC[C@H]1C[C@H]2[C@H](OC(=O)OCC)c1ccnc2ccc(OC)cc12
not listed: [2] | [7] | [14] | [15] | [16] | [17] | [18]
inactive: all other assays above

C/C=C(\CC)C(=O)NC(N)=O
active: [17] 29.8 µM
not listed: [2] | [3] | [4] | [10] | [13]
inactive: all other assays above

N#CC(C#N)=Cc1cc(O)c(O)c(O)c1
inactive: [1] | [3] | [10] | [12] | [5] | [8] | [16] | [17] | [18]
active: [14] 5.96 µM | [7] 26.6 µM

C[C@]12CCC(=O)C[C@@H]1CC[C@@H]1[C@@H]2CC[C@@]2(C)[C@H]1CC[C@]2(C)O
active: [16] 477 nM [inconclusive] | [17] 0.15 µM
not listed: [2] | [4] | [7] | [13] | [14]
inactive: all other assays above

COC(=O)[C@@H]1[C@H]2CC[C@@H](C[C@H]1OC(=O)c1ccccc1)N2C
not listed: [12]
inactive: all other assays above

CN[C@@]1(c2ccccc2Cl)CCCCC1=O
not listed: [5] | [13] | [14]
inactive: all other assays above

C[C@@H](Cc1ccccc1)NCCC(c1ccccc1)c1ccccc1
inactive: [1] | [2] | [10] | [4] | [16] | [17] | [18]
active: [15] 3.59 µM | [7] 11.4 µM

O=C1OC2(c3cc(Br)c(O)cc3Oc3c2cc(Br)c(O)[c]3[Hg])c2ccccc21 (centres undefined)
active: [2] 10 µM | [11] 10 µM [fluorescent] | [15] 10.1 µM
not listed: [3] | [5] | [8] | [9] | [13] | [14]
inactive: all other assays above

CN1CC[C@@]23CCCC[C@@H]2[C@@H]1Cc1ccc(O)cc13
inactive: [14] | [2] | [3] | [10] | [11] | [15] | [6] | [16] | [18] | [9]

CN[C@@H](C)Cc1ccccc1
not listed: [12] | [16] | [17] | [18]
inactive: all other assays above

CC(=O)[C@@]1(O)CC[C@H]2[C@@H]3CCC4=CC(=O)CC[C@]4(C)C3(F)[C@@H](O)C[C@@]21C (some centres undefined)
active: [12] 0.19 µM [inconclusive]
not listed: [2] | [3] | [13] | [15] | [18]
inactive: all other assays above

C[C@]12CC[C@@H]3c4ccc(OC(=O)N(CCCl)CCCl)cc4CC[C@H]3[C@@H]1CC[C@@H]2OP(=O)(O)O
active: [1] 7.5 µM and 29.8 µM | [16] 21.3 nM [inconclusive] and 16.9 nM [inconclusive] | [17] 4.7 nM and 16.8 nM
not listed: [2] | [3] | [7] | [8] | [13]
inactive: all other assays above

O=C(O)CCCO
not listed: [16] | [17] | [18]
inactive: all other assays above

COC(=O)[C@H]1[C@@H](OC(=O)c2ccccc2)C[C@@H]2CC[C@H]1N2C
not listed: [5] | [7] | [12]
inactive: all other assays above

CC(N)Cc1ccc2c(c1)OCO2 (centres undefined)
inactive: all assays above

O=C1C[C@@H]2OCC=C3CN4CC[C@]56c7ccccc7N1[C@H]5[C@H]2[C@H]3C[C@H]46 (tested in a mixture with another compound)
not listed: [5] | [12] | [16] | [17] | [18]
inactive: all other assays above

Clc1ccc(C(Cn2ccnc2)OCc2csc3c(Cl)cccc23)c(Cl)c1 (centres undefined)
inactive: [2] | [3] | [10] | [4] | [6] | [18] | [9]
active: [15] 12.7 µM

CCCSc1cc(OC)c(CCN)cc1OC
inactive: [2] | [3] | [10] | [11] | [4] | [12] | [16] | [18]
active: [1] 32.5 µM | [15] 0.183 µM | [7] 29 µM | [13] 32.5 µM

CC(C)[C@H]1C(=O)N2CCC[C@H]2[C@]2(O)O[C@](NC(=O)[C@@H]3C[C@@H]4c5cccc6[nH]cc(c56)C[C@H]4N(C)C3)(C(C)C)C(=O)N12
active: [15] 29.8 µM | [7] 29.8 µM | [13] 29.8 µM | [17] 11.9 µM
inactive: [1] | [2] | [3] | [10] | [11] | [5] | [16] | [18]

C[C@]12CC[C@H](O)C[C@H]1CC[C@@H]1[C@@H]2CC[C@]2(C)[C@@H](c3ccc(=O)oc3)C[C@H]3O[C@]132
inactive: [3] | [11] | [4] | [12] | [7] | [8] | [16] | [9]
active: [14] 2.66 µM | [5] 1.34 µM | [17] 0.944 µM

Oc1ccc2c3c1O[C@H]1[C@@H](O)C=C[C@H]4[C@H](C2)NCC[C@@]341
not listed: [7] | [12] | [14] | [16] | [17] | [18]
inactive: all other assays above

O=C1CN=C(c2ccccc2)c2cc(Cl)ccc2N1
not listed: [3] | [4] | [9] | [13] | [15]
inactive: all other assays above

CC(C)C[C@H]1C(=O)N2CCC[C@H]2[C@]2(O)O[C@](NC(=O)[C@@H]3C[C@@H]4c5cccc6[nH]cc(c56)C[C@H]4N(C)C3)(C(C)C)C(=O)N12
active: [15] 29.8 µM | [13] 29.8 µM
not listed: [3] | [7] | [9] | [12]
inactive: all other assays above

C=CCC1([C@@H](C)CCC)C(=O)NC(=O)NC1=O
not listed: [15]
inactive: all other assays above

CCNC1(c2cccs2)CCCCC1=O (centres undefined)
not listed: [10] | [14] | [15]
inactive: all other assays above

O=c1ccc2cc(O[C@@H]3O[C@H](CO)[C@@H](O)[C@H](O)[C@H]3O)c(O)cc2o1
active: [1] 7.17 µM | [10] 8.91 µM [fluorescent] | [4] 10 µM [fluorescent]
inactive: [14] | [3] | [11] | [5] | [13] | [8] | [17] | [18]

C1CN(P2(N3CC3)=NP(N3CC3)(N3CC3)=NP(N3CC3)(N3CC3)=N2)CCO1 (centres undefined)
active: [15] 3.76 µM
not listed: [1] | [4] | [5] | [12]
inactive: all other assays above

CNC(C)Cc1ccccc1 (centres undefined)
inactive: [1] | [14] | [10] | [11] | [4] | [15] | [6] | [13] | [8] | [9]

CN1C(=O)CC(=O)N(c2ccccc2)c2cc(Cl)ccc21
not listed: [15]
inactive: all other assays above

c1ccc(C2(N3CCCC3)CCCCC2)cc1
active: [14] 19.7 µM | [7] 16.8 µM | [13] 13.3 µM
not listed: [1] | [3] | [6] | [8] | [10] | [15]
inactive: all other assays above
